The source of these data is PubChem BioAssay.

For orientation: inhibition means the drop in the measured response relative to a control, in per cent.

Values without a mark were called inactive. For some of these results: Results with a measured potency or affinity are listed apart. Active and inactive are the calls of the source. Unless noted, the rule behind the calls is not given here.

The nature of assay [1]: antimalarial activity against Dd2 strain (AID 2302;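 active = growth inhibition above 50% at the single 2 µM test dose, taken to imply half-maximal potency below 2 µM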;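 note: 0% = DMSO untreated growth and 100% = chloroquine plus artemisinin killed control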). Conditions: P. falciparum Dd2 in RBCs, LDH growth readout, 72 h; at 2 µM; stronger effect = higher value.
Assay [2] is described as follows: human hepatoma cell viability loss – ATP luminescence, cytotoxicity control for P. falciparum antimalarial project, primary screen (AID 2303;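 active = inhibition above 50%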;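 note: 0% = DMSO wells and 100% = digitonin-killed cells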). The following applies: HepG2 viability, 24-48 h, at 10 µM, stronger effect = higher value.
The target in assay [3] is L-lactate dehydrogenase (Plasmodium falciparum (isolate CDC / Honduras)) (UniProt Q27743). The assay is described as follows: PfLDH activity inhibition – cell lysate, 3D7 strain, counter-screen for P. falciparum growth inhibition project (AID 2304).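 Note: 0% = vehicle and 100% = reference inhibitor.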 The following applies: P. falciparum 3D7 crude extract, LDH APAD/NBT absorbance; at 2 µM; stronger effect = higher value.
Sequence of L-lactate dehydrogenase (Plasmodium falciparum (isolate CDC / Honduras)) (Q27743 whole entry, looked up): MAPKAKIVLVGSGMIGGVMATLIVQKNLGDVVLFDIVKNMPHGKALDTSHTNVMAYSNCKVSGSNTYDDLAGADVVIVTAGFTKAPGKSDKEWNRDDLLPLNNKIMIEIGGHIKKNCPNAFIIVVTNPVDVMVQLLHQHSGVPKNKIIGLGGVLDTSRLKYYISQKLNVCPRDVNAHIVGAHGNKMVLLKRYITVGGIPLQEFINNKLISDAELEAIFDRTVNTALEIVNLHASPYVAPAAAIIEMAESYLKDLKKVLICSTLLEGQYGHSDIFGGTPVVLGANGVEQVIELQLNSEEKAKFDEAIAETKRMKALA
Assay [4] is described as follows: inhibition of 3D7 malaria parasite growth – strain 3D7 (AID 2306).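 Note: 0% = DMSO wells and 100% = chloroquine plus artemisinin control wells.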 The following applies: P. falciparum 3D7 erythrocytic growth, LDH absorbance, 72 h; at 2 µM; stronger effect = higher value.
Assay [5] deals with Calcium-dependent protein kinase 1 (Plasmodium falciparum (isolate 3D7)) (UniProt P62344). In words: PfCDPK1 kinase inhibitors, biochemical, TCAMS library (AID 1159585; cut-off not given, nearly all actives have IC50 up to about 0.98 µM;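 note: inhibitors leave more ATP so luminescence rises with inhibition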). Conditions: recombinant PfCDPK1, Kinase-Glo ATP depletion luminescence.
Sequence of Calcium-dependent protein kinase 1 (Plasmodium falciparum (isolate 3D7)) (P62344 whole entry, looked up): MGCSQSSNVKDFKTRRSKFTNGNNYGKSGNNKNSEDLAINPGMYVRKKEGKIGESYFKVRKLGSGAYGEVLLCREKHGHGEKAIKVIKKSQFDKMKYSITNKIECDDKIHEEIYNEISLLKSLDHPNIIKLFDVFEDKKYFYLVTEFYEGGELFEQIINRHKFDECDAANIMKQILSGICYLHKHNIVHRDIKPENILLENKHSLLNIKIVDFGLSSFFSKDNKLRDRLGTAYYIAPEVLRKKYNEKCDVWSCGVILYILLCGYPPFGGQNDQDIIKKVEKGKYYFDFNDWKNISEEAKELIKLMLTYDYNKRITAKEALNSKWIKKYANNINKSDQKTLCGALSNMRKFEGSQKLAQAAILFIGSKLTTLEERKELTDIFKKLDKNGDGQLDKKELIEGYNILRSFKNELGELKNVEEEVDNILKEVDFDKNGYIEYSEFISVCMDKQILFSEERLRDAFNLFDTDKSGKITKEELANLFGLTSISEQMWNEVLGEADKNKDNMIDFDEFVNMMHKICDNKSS
Assay [6] addresses Plasmodium falciparum protein kinase 6 (PK6, PF3D7_1337100) (UniProt Q8IDW1). In words: PfPK6 kinase inhibitors, biochemical, TCAMS library (AID 1159586). Conditions: recombinant PfPK6, Kinase-Glo ATP depletion luminescence. (Kinase-Glo measures the ATP left after a reaction by luminescence.)
Assay [7] addresses Protein kinase 7 (PK7), Plasmodium falciparum 3D7 (PF3D7_0213400) (UniProt Q7YTF7). The assay is described as follows: inhibition of Plasmodium PK7 catalytic activity – biochemical, TCAMS antimalarial set, Kinase-Glo luminescence (AID 1159587). The following applies: recombinant PfPK7, Kinase-Glo ATP depletion luminescence.
Assay [8] deals with Calcium-dependent protein kinase 4 (Plasmodium falciparum (isolate 3D7)) (UniProt Q8IBS5). The assay is described as follows: PfCDPK4 kinase inhibitors, biochemical, TCAMS library (AID 1159588; cut-off not given, nearly all actives have IC50 up to about 0.91 µM). The following applies: recombinant PfCDPK4, Kinase-Glo ATP depletion luminescence.
Sequence of Calcium-dependent protein kinase 4 (Plasmodium falciparum (isolate 3D7)) (Q8IBS5 whole entry, looked up): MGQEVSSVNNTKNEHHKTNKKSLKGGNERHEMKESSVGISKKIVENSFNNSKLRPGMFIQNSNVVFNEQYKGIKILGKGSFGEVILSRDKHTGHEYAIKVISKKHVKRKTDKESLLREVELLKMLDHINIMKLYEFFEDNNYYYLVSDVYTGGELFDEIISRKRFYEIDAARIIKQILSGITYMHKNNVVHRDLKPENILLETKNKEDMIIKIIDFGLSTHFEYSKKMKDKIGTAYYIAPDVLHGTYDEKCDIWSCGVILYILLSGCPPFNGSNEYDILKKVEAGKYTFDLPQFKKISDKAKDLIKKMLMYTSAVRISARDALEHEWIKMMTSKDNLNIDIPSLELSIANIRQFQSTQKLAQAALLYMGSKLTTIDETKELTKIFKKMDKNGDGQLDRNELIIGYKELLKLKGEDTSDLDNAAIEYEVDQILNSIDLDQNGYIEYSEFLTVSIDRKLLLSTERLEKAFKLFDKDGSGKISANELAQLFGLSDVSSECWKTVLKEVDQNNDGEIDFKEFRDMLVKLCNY

Sequence of Protein kinase 7 (PK7), Plasmodium falciparum 3D7 (PF3D7_0213400) (Q7YTF7 1-343): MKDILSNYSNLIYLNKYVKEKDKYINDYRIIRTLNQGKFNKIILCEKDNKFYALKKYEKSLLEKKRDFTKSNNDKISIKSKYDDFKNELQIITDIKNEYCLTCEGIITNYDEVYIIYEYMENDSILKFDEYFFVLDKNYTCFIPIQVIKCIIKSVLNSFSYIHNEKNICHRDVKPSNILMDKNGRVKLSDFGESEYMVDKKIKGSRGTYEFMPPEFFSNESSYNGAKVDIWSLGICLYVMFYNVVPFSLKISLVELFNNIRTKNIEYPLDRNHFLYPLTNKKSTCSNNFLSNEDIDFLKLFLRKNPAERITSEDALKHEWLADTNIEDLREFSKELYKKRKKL
Sequence of Plasmodium falciparum protein kinase 6 (PK6, PF3D7_1337100) (Q8IDW1 1-305): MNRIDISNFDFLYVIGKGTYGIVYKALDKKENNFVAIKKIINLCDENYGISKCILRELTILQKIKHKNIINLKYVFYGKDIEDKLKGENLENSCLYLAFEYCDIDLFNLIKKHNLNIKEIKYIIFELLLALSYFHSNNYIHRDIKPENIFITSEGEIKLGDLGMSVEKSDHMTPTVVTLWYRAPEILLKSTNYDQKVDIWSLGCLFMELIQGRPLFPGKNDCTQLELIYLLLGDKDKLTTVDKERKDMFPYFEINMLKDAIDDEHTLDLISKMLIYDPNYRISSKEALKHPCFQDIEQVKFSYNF

On to `NC1CCCN(Cc2cccc(-c3cccc(-c4nc5ccccc5[nH]4)c3)c2)C1` (stereo not given), for which the growth inhibition in assay [1] is 61% (active); in assay [4] it was 101% (active). Moreover, the inhibition in assay [2] is 24%; in assay [3], -5%. Further, the result in assay [5], in assay [6], in assay [7] and in assay [8] was inactive.
With `O=C(NC1CC1)c1cnc(N2CCC(c3ccccc3)CC2)c(Cl)c1`, the results for the growth inhibition in assay [1] and in assay [4] were 95% (active) and 94% (active), respectively. Moreover, the inhibition is 6% in assay [2] and 0% in assay [3]. Besides, the result in assay [5], in assay [6], in assay [7] and in assay [8] was inactive.
Take `Cc1cc(C)cc(OCC(O)CN(Cc2cc(Cl)cc(Cl)c2)C(=O)Nc2ccccc2Cl)c1` (stereo not given): the growth inhibition in assay [1] is 37%; in assay [4], 93% (active). For the same compound, the inhibition in assay [2] is -1%; in assay [3] it was 2%. The result in assay [5], in assay [6], in assay [7] and in assay [8] was inactive.
Regarding `CC(C)Oc1ccc(N2CCN(CCCCNC(=O)c3ccc(NC(=O)c4ccc(Cl)cc4)cc3)CC2)c(OC(C)C)c1`, the growth inhibition in assay [1] is 85% (active); in assay [4], 102% (active). Moreover, the values for the inhibition in assay [2] and in assay [3] were 31% and 1%, respectively. Further, the outcome in assay [5], in assay [6], in assay [7] and in assay [8] was inactive.
As for `CC(C)CC(C)NC(=O)C1Cc2c([nH]c3ccc(F)cc23)C2(CCN(Cc3ccccc3)CC2)N1` (stereo not given), the growth inhibition in assay [1] was 49%; in assay [4] it was 97% (active). Further, the inhibition in assay [2] was 18%; in assay [3], 7%. In addition, the result in assay [5], in assay [6], in assay [7] and in assay [8] was inactive.
On to `Cc1ccnc(NC(=O)c2cc(-c3cccc([N+](=O)[O-])c3)nc3onc(C)c23)c1`, for which the growth inhibition in assay [1] was 44%; in assay [4], 91% (active). Besides, the values for the inhibition in assay [2] and in assay [3] were 5% and -1%, respectively. Besides, the outcome in assay [5], in assay [6], in assay [7] and in assay [8] was inactive.
Consider `CN(C)CC(=O)Nc1ccc(Nc2nccc(NCC(O)c3ccccc3)n2)cc1` (stereo not given), for which the growth inhibition in assay [1] was 2%; in assay [4], 95% (active). In addition, the values for the inhibition in assay [2] and in assay [3] were -2% and -4%, respectively. The outcome in assay [5], in assay [6], in assay [7] and in assay [8] was inactive.
On to `COc1cc(OC)nc(-c2cccc(NC(=O)c3ccc4c(=O)n(CCN5CCCCC5)cnc4c3)c2)n1`, for which the growth inhibition in assay [1] is 86% (active); in assay [4], 100% (active). In addition, the inhibition in assay [2] was 11%; in assay [3] it was -1%. In addition, the result in assay [5], in assay [6], in assay [7] and in assay [8] was inactive.
Regarding `COc1cc2c(cc1OCCN1CCC(N3CCCCC3)CC1)N(C(=O)/C=C/c1ccccc1OC(F)(F)F)CC2`, the results for the growth inhibition in assay [1] and in assay [4] were 93% (active) and 101% (active), respectively. Further, the inhibition in assay [2] is 64% (active); in assay [3] it was -7%. Also, the result in assay [5], in assay [6], in assay [7] and in assay [8] was inactive.
On to `CC(=O)Nc1ccc(CN2CCC(CNC(=O)c3cc(-c4cccc(Cl)c4)cs3)C2)cc1` (stereo not given), for which the results for the growth inhibition in assay [1] and in assay [4] were 1% and 91% (active), respectively. Also, the inhibition in assay [2] is 24%; in assay [3] it was 2%. Further, the result in assay [5], in assay [6], in assay [7] and in assay [8] was inactive.
As to `Cc1cccc2[nH]c(-c3ccc(-c4ccc(CN5CCCC(O)C5)cc4)cc3)nc12` (stereo not given), the growth inhibition in assay [1] was 54% (active); in assay [4], 100% (active). In addition, the figures for the inhibition in assay [2] and in assay [3] were 41% and 6%, respectively. In addition, the outcome in assay [5], in assay [6], in assay [7] and in assay [8] was inactive.
Take `CN(C)CCCN1CCN(C(=O)c2cc3cc(-c4ccccc4)ccc3n2S(=O)(=O)c2ccccc2)CC1`: the growth inhibition is 94% (active) in assay [1] and 101% (active) in assay [4]. The inhibition in assay [2] is 32%; in assay [3], 4%. In addition, the outcome in assay [5], in assay [6], in assay [7] and in assay [8] was inactive.
Regarding `Cc1[nH]c(C)c([N+](=O)[O-])c(=O)c1-c1ccc(Oc2ccccc2)cc1`, the growth inhibition in assay [1] was 97% (active); in assay [4], 98% (active). Besides, the inhibition was 11% in assay [2] and 3% in assay [3]. For the same compound, the outcome in assay [5], in assay [6], in assay [7] and in assay [8] was inactive.
As for `CSc1ccccc1NC(=S)NC1CCN(CCCCCNC(=O)/C=C/c2ccc(Cl)c(Cl)c2)CC1`, the figures for the growth inhibition in assay [1] and in assay [4] were 27% and 98% (active), respectively. Also, the inhibition in assay [2] was 19%; in assay [3], 4%. Besides, the outcome in assay [5], in assay [6], in assay [7] and in assay [8] was inactive.
Turning to `COc1ccc(Nc2ncc3c(-c4cccc(NC(=O)CC(C)C)c4)c[nH]c3n2)cc1OC`, the growth inhibition in assay [1] was 71% (active); in assay [4], 101% (active). Besides, the inhibition was 37% in assay [2] and 5% in assay [3]. The outcome in assay [5], in assay [6], in assay [7] and in assay [8] was inactive.
`CCCCc1cc(NCC)nc(Nc2cccc(OC)c2)n1`: the growth inhibition was 69% (active) in assay [1] and 97% (active) in assay [4]. Besides, the inhibition in assay [2] is 9%; in assay [3], -4%. The outcome in assay [5], in assay [6], in assay [7] and in assay [8] was inactive.
As for `COc1cc(Cc2cnc(N)nc2N)ccc1Oc1ccc(N)cc1`, the values for the growth inhibition in assay [1] and in assay [4] were -1% and 93% (active), respectively. The inhibition is 0% in assay [2] and 6% in assay [3]. Also, the result in assay [5], in assay [6], in assay [7] and in assay [8] was inactive.
For the compound `CCc1ccc(CN2CCC(C(=O)Nc3ccc(-c4nc5ccccc5[nH]4)cc3)CC2)o1`, the values for the growth inhibition in assay [1] and in assay [4] were 94% (active) and 99% (active), respectively. Also, the inhibition is 29% in assay [2] and -4% in assay [3]. In addition, the outcome in assay [5], in assay [6], in assay [7] and in assay [8] was inactive.
Consider `CCNc1cc(C)nc(Nc2ccc(NC(=O)c3c(F)cccc3Cl)cc2)n1`, for which the growth inhibition in assay [1] is 89% (active); in assay [4] it was 102% (active). Further, the values for the inhibition in assay [2] and in assay [3] were 49% and -4%, respectively. Further, the result in assay [5], in assay [6], in assay [7] and in assay [8] was inactive.
For the compound `OC(CNCc1ccco1)Cn1c2ccc(Br)cc2c2cc(Br)ccc21` (stereo not given), the figures for the growth inhibition in assay [1] and in assay [4] were 72% (active) and 92% (active), respectively. Further, the inhibition was 10% in assay [2] and -3% in assay [3]. Besides, the outcome in assay [5], in assay [6], in assay [7] and in assay [8] was inactive.
